Compounds without any hit were thinned out: in the full panel of roughly 83,000, 20% have a hit.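 Compound tested at a single concentration for 48 hours in 96-well plates; a percent growth value below 10 was scored as active.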 Unmarked numbers belong to inactive results. Calls of active or inactive are those of the source.

Holding throughout (assay): NCI-60 one-dose screen, 48 h (100 = growth as untreated, 0 = no growth, -100 = all killed)
One assay relates to HCT-15 colon. Particulars: 10 µM unless noted.
A further assay concerns HT29 colon. Particulars: 10 µM unless noted.
A further assay concerns SNB-75 CNS. To be noted: 10 µM unless noted.
For the next assay, the system named is SNB-19 CNS. To be noted: 10 µM unless noted.
Another assay relates to U251 CNS. Particulars: 10 µM unless noted.
A further assay has as its system PC-3 prostate. Particulars: 10 µM unless noted.
Another assay relates to SK-MEL-5 melanoma. To be noted: 10 µM unless noted.
A further assay relates to UACC-62 melanoma. Particulars: 10 µM unless noted.
Another assay has as its system LOX IMVI melanoma. To be noted: 10 µM unless noted.
Another assay relates to SK-MEL-28 melanoma. To be noted: 10 µM unless noted.
The test system of another assay is EKVX NSCLC. Particulars: 10 µM unless noted.
For the next assay, the system named is SN12C renal. To be noted: 10 µM unless noted.
In the next assay the test system is UO-31 renal. Particulars: 10 µM unless noted.
The subject of another assay is TK-10 renal. Particulars: 10 µM unless noted.
The next assay has as its system ACHN renal. Particulars: 10 µM unless noted.
For a further assay, the system named is CAKI-1 renal. To be noted: 10 µM.
The next assay concerns A498 renal. To be noted: 10 µM unless noted.
A further assay concerns CCRF-CEM leukemia. To be noted: 10 µM unless noted.
The subject of a further assay is MOLT-4 leukemia. Particulars: 10 µM unless noted.

Regarding `O=c1cc(-c2ccccc2)nc2sc(-c3c[nH]c4ccc(Br)cc34)nn12`, the growth in the assay with HCT-15 colon is 91.6%; with HT29 colon, 102%; in the assay on SNB-75 CNS it was 108%; in the assay on SNB-19 CNS it was 88.4%; in the assay on U251 CNS, 100%; in the assay with PC-3 prostate it was 85.4%. Also, the growth was 98.9% with SK-MEL-5 melanoma; 87.4% in the assay on UACC-62 melanoma; 102% with LOX IMVI melanoma; 93.9% with SK-MEL-28 melanoma; 91.2% with EKVX NSCLC; 94.9% in the assay with SN12C renal. The growth was 79.6% in the assay on UO-31 renal; 110% in the assay with TK-10 renal; 96.3% with ACHN renal; 91.4% with CAKI-1 renal; 85.5% with A498 renal; 123% with CCRF-CEM leukemia.
For `COc1cc2c3c(n(CCCNC4CCCC4)c(=O)c2cc1OC)-c1cc2c(cc1C3=O)OCO2`, the growth is -68.6% (active) with HCT-15 colon; -55.1% (active) in the assay on HT29 colon; 84.9% with SNB-75 CNS; 46.2% with SNB-19 CNS; -87.9% (active) in the assay with U251 CNS; -84.7% (active) in the assay with PC-3 prostate. Besides, the growth with SK-MEL-5 melanoma was 95%; with UACC-62 melanoma it was 74%; with LOX IMVI melanoma, -82.3% (active); in the assay with SK-MEL-28 melanoma, 95.8%; in the assay on EKVX NSCLC it was -67.4% (active); with SN12C renal, -60.9% (active). For the same compound, the growth was 76.2% with UO-31 renal; -97% (active) in the assay with TK-10 renal; -95.5% (active) in the assay on ACHN renal; 11.7% in the assay on CAKI-1 renal; 80.3% with A498 renal; -13.8% (active) in the assay with CCRF-CEM leukemia.
As to `COc1cc2c3c(n(CCCN4CCCCC4)c(=O)c2cc1OC)-c1cc2c(cc1C3=O)OCO2`, the growth in the assay on HCT-15 colon was -84.2% (active); in the assay with HT29 colon it was -96.9% (active); in the assay on SNB-75 CNS, -85.3% (active); with SNB-19 CNS, -72.3% (active); with U251 CNS, -92.5% (active); in the assay on PC-3 prostate it was -87% (active). Further, the growth with SK-MEL-5 melanoma was 60.8%; in the assay with UACC-62 melanoma it was 59.2%; in the assay on LOX IMVI melanoma it was -74% (active); in the assay with SK-MEL-28 melanoma, -79.4% (active); in the assay with EKVX NSCLC it was -56.2% (active); with SN12C renal, -72.1% (active). Further, the growth is -89.3% (active) with UO-31 renal; -87.2% (active) in the assay on TK-10 renal; -96.7% (active) in the assay with ACHN renal; -82.9% (active) in the assay on CAKI-1 renal; 70.9% with A498 renal; -11.6% (active) with CCRF-CEM leukemia.
Turning to `C=CCn1c(SCC(=O)Nc2cccc(C(=O)/C=C/c3ccccc3Cl)c2)nc2ccccc2c1=O`, the growth in the assay on HCT-15 colon was 75.4%; with HT29 colon, 75%; with SNB-75 CNS, 70.9%; in the assay with SNB-19 CNS, 78.5%; in the assay on U251 CNS, 81.8%; in the assay on PC-3 prostate it was 82.8%. Moreover, the growth is 98.8% in the assay on SK-MEL-5 melanoma; 83.4% in the assay with UACC-62 melanoma; 79.5% with LOX IMVI melanoma; 92.3% in the assay with SK-MEL-28 melanoma; 94.7% with EKVX NSCLC; 91.5% in the assay on SN12C renal. In addition, the growth is 73% in the assay with UO-31 renal; 110% in the assay with TK-10 renal; 96.3% in the assay on ACHN renal; 79.2% with CAKI-1 renal; 82.8% in the assay on A498 renal; 93.8% in the assay on CCRF-CEM leukemia.
For `COc1ccc([C@@H]2[C@@H](O)C(=O)N2c2cc(OC)c(OC)c(OC)c2)cc1`, the growth with HCT-15 colon is 12.4%; in the assay with HT29 colon, 1.28% (active); in the assay with SNB-75 CNS, 50.7%; in the assay on SNB-19 CNS, 31.6%; with U251 CNS it was 4.38% (active); in the assay with PC-3 prostate it was 16.2%. For the same compound, the growth in the assay on SK-MEL-5 melanoma is -28.6% (active); with UACC-62 melanoma, 20.3%; with LOX IMVI melanoma, 16.3%; with SK-MEL-28 melanoma, 61%; in the assay on EKVX NSCLC, 51.2%; in the assay with SN12C renal, 24.6%. Besides, the growth is 29.9% in the assay with UO-31 renal; 74.5% in the assay with TK-10 renal; 26.8% in the assay with ACHN renal; 25.6% in the assay on CAKI-1 renal; -20.8% (active) in the assay with A498 renal; 24% with CCRF-CEM leukemia.
For the compound `CS(=O)c1nccc(-c2c(-c3ccc(F)c(OCc4ccc(F)cc4)c3)nc3sccn23)n1` (stereo unspecified), the growth is 59.4% in the assay on HCT-15 colon; 27.9% in the assay on HT29 colon; 94.4% with SNB-75 CNS; 68.7% with SNB-19 CNS; 96% with U251 CNS; -10.7% (active) in the assay with PC-3 prostate. For the same compound, the growth in the assay with SK-MEL-5 melanoma is 100%; in the assay on UACC-62 melanoma it was 85.6%; in the assay on LOX IMVI melanoma, 78.6%; in the assay on SK-MEL-28 melanoma it was 41.1%; in the assay with EKVX NSCLC, 75.2%; in the assay with SN12C renal it was 93.6%. The growth with UO-31 renal was 89.3%; in the assay with TK-10 renal, 108%; in the assay with ACHN renal, 77.2%; in the assay with CAKI-1 renal it was 70.8%; with A498 renal, 88.2%; with CCRF-CEM leukemia, 45.8%.
As to `CNC(=O)c1cc(Oc2ccc3nc(NC(=O)c4cc(C)cc(C)c4)sc3c2)ccn1`, the growth was 66.9% in the assay on HCT-15 colon; 86% in the assay on HT29 colon; 85.5% with SNB-75 CNS; 81.3% with SNB-19 CNS; 89.3% in the assay on U251 CNS; 47.9% with PC-3 prostate. For the same compound, the growth in the assay on SK-MEL-5 melanoma is 77.4%; in the assay with UACC-62 melanoma it was 76.9%; in the assay on LOX IMVI melanoma, 102%; in the assay with SK-MEL-28 melanoma, 79.9%; in the assay with EKVX NSCLC, 82%; with SN12C renal, 90.3%. Also, the growth with UO-31 renal was 78.8%; in the assay on TK-10 renal, 78.5%; in the assay with ACHN renal, 93.4%; in the assay on CAKI-1 renal, 79%; with A498 renal, 59.7%; in the assay with CCRF-CEM leukemia it was 57.3%. Moreover, in the assay with MOLT-4 leukemia, the growth is 58.3%.
In the case of `COc1cc2oc(-c3cccc(NC(=O)c4cc(NC(=O)[C@H](C)N)ccc4Cl)c3)cc(=O)c2c(OC)c1OC`, the growth in the assay with HCT-15 colon was 79.8%; in the assay on HT29 colon, 115%; in the assay on SNB-75 CNS, 96.1%; in the assay with SNB-19 CNS, 88.8%; in the assay with U251 CNS it was 95.3%; in the assay with PC-3 prostate, 81.2%. Also, the growth in the assay with SK-MEL-5 melanoma is 86%; with UACC-62 melanoma it was 89.3%; with LOX IMVI melanoma, 80.9%; with SK-MEL-28 melanoma it was 106%; with EKVX NSCLC, 90.7%; in the assay with SN12C renal, 90.9%. Also, the growth with UO-31 renal was 72.3%; with TK-10 renal, 99.8%; with ACHN renal, 91.3%; with CAKI-1 renal, 85.3%; in the assay with A498 renal it was 71.8%; with CCRF-CEM leukemia it was 71.7%. In addition, the growth in the assay with MOLT-4 leukemia was 76.3%.

The values above are taken from PubChem BioAssay (NCI).
